# RMI FANCM FP – disruptors of RMI1/RMI2 association with MM2 peptide – biochemical, fluorescence polarization, human, primary screen. RMI core complex (RMI1/RMI2) binding to FANCM MM2 peptide, human. RMI core complex with F-MM2 peptide; hits give low values. FP signal (polarization) at 33 µM. 0.58% of 70,000 active. AID 1159607, 2016; in the data active = FP signal below about 40
# Active calls of the source: *; ! = a repeat was not active. The full list was thinned out, with hits kept by preference.
SMILES,RMI FANCM FP
C/C=C\C(=O)NCc1ccc2[nH]c3c(c2c1)CCCC3,14*
Cc1ccc(OCCN2CCN(c3c4c(c(C#N)c5nc6ccccc6n35)CCCC4)CC2)cc1,62
CN(C)c1ccc(/C=N\O)c(F)c1C#N,54
Cc1cc(C)c2oc(C(=O)Nc3ncc(Cc4ccc(F)cc4)s3)cc(=O)c2c1,59
Cc1ccc(/C=N\NC(=O)c2cc([N+](=O)[O-])cc([N+](=O)[O-])c2)cc1,61
S=c1nccc(-c2ccc(-c3cccs3)s2)[nH]1,33*
N#CCCN1CCN(C2=NC(=O)/C(=C\c3ccc(-c4cccc(C(F)(F)F)c4)o3)S2)CC1,85
COC(=O)c1sc2ccccc2c1NC(=S)NC(=O)c1ccc(Cl)cc1,63
Cc1nc(SCC(=O)Nc2ccc(F)c(Cl)c2)c2c3c(sc2n1)CCCC3,83
COc1cc2cc3c4cc(OC)c(OC)cc4cc[n+]3c(C)c2cc1OC,12*!
O=C(NCCS(=O)(=O)NC1CCCCC1)c1ccccc1,53
Cc1ccc(Cl)cc1NC(=O)CSc1ncc(S(=O)(=O)c2cccs2)c(N)n1,80
O=C(Nc1nc(-c2cc(Cl)sc2Cl)cs1)c1cccs1,61
CC1CCN(S(=O)(=O)c2ccc(C(=O)Nc3nc4cc5c(cc4s3)OCCO5)cc2)CC1,77
CNC(=O)Cc1ccc(-n2c(=O)c3ccccc3n(CC(=O)NCc3ccccc3Cl)c2=O)cc1,67
COc1cccc(CNC(=O)Cn2c(=O)n(Cc3ccccc3Cl)c(=O)c3nccnc32)c1OC,66
Cc1ccc(-n2c(C)nc3ccc(NC(=O)c4ccccn4)cc3c2=O)cc1,59
CC(=O)[C@]1(O)Cc2c(O)c3c(c(O)c2[C@@H](O[C@H]2C[C@H](N)[C@H](O)[C@H](C)O2)C1)C(=O)c1ccccc1C3=O,-37
CCN1CCC[C@H]1CNC(=O)c1c(OC)ccc(I)c1O,54
COCCN1CCCc2ccc(NS(=O)(=O)Cc3cccc(C)c3)cc21,0*
CC(=O)OC1CCC2(C)C3CCC4(C)C(C(C)CCCC(C)C)CCC4C3CC[C@@]2(Cl)C1 (some centres not stated),59
C=CCn1c(SCC(=O)c2ccc3ccccc3c2)nc2scc(-c3ccc(C)o3)c2c1=O,69
CC(C)CCN1C(=O)C(C)(C)COc2ccc(NS(=O)(=O)c3cccs3)cc21,65
COc1ccc(Nc2c(Cl)cc(OC)cc2Cl)cc1,58
COc1cccc(C(=O)Nc2ccc3c(c2)N(C)C(=O)C(C)(C)CO3)c1OC,67
SMILES,RMI FANCM FP
O=C1c2c(O)cccc2Cc2cccc(O)c21,-5*
Cc1ccc(C)c(-c2nnc(NC(=O)c3ccc(S(=O)(=O)N4CCc5ccccc54)cc3)o2)c1,18*
N=C(N)c1ccc(OCCCCCOc2ccc(C(=N)N)cc2)cc1,-2*!
c1cn2c(n1)NCC2,-22*
Cc1ccc(-c2ccc(N3CCN(S(=O)(=O)c4ccccc4Cl)CC3)nn2)c(C)c1,80
CN(C)c1ccc(/C=C/c2ccncc2)cc1,25*
O=c1c2sccc2nc(SCc2nc(-c3ccc(Br)cc3)no2)n1-c1ccccc1,94
O=C(O)Cc1csc(Nc2cccc(C(F)(F)F)c2)n1,68
CCOc1ccc(OCCNC(=O)c2ccc(Cl)cc2Cl)cc1,64
NC(=O)NC(=O)Cc1nc2ccccc2s1,53
O=C(CCCN1C(=O)/C(=C2\SC(=S)N(CCCC(=O)Nc3cccc(C(=O)O)c3)C2=O)SC1=S)Nc1cccc(C(=O)O)c1,54
CCn1nccc1C(=O)Nc1nc(-c2cc3cc(OC)ccc3o2)cs1,72
O=C(Nc1csc(-c2ccc(Oc3ccc(-c4nc(NC(=O)c5nc6ccccc6s5)cs4)cc3)cc2)n1)c1nc2ccccc2s1,31*
O=S(=O)(c1ccc(-c2nc(-c3ccc(Cl)cc3)cs2)cc1)N1CCOCC1,50
CCN1CCCc2cc(CCNC(=O)C(=O)NCCOC)ccc21,13*
OCC(CO)(CO)NCC(O)Cn1c2ccc(Br)cc2c2cc(Br)ccc21 (configuration not stated),70
O=C(/C=C/c1ccc2c(c1)OCO2)NCCSc1ncc(-c2ccc(Cl)cc2)[nH]1,51
CCOC(=O)c1c(NC(=O)CCN2CCCC2)sc2c1CCCC2,90
CC(=O)OCC(=O)[C@@]1(O)CC[C@H]2[C@@H]3CCC4=CC(=O)CC[C@]4(C)[C@H]3C(=O)C[C@@]21C,58
Cc1csc2nc(-c3cccc(NC(=O)c4ccc(F)cc4)c3)cn12,75
COc1ccccc1NC(=O)CC(NCCNCc1ccccc1)C(=O)O (configuration not stated),63
Cc1ccc(N=C2NC(=O)/C(=C/c3cccnc3)S2)cc1,64
CCOc1ccccc1CN1C(=O)C2(SC(NC(C)=O)=NN2C(C)=O)c2cccc(Cl)c21 (configuration not stated),22*
O=C(CS(=O)(=O)c1cccs1)Nc1ccccc1C(F)(F)F,64
COC(=O)N1CCc2c(sc(NC(=O)c3cccs3)c2-c2nc3ccccc3s2)C1,76
SMILES,RMI FANCM FP
Cc1oc(-c2ccc(Cl)cc2[N+](=O)[O-])cc1C(=O)Nc1ccc(S(N)(=O)=O)cc1,13*
O=C(/C=C/c1ccc(Br)o1)/C=C/c1ccc(Br)o1,62
O=C1OC(=O)c2ccc(Br)c3cccc1c23,56
CCN(CC)c1ccc(C=Nc2sc(C)c(C)c2C#N)cc1,68
COC(=O)C1=C(C)NC(C)=C(C(=O)OCC(C)C)C1c1ccccc1[N+](=O)[O-] (configuration not stated),21*!
CS(=O)(=O)/C(C#N)=N\Nc1ccc(OC(F)(F)F)cc1,51
CCOc1ccccc1CN1C(=O)C(NC(C)=O)c2cc(C)cc(C)c21 (configuration not stated),63
Cc1ccc(S(=O)(=O)NNC(=O)c2ccc(-n3c(C)ccc3C)cc2)cc1,66
O=C(Nc1nnc(-c2ccncc2)o1)c1ccccc1[N+](=O)[O-],62
Cc1cccc(CN2CCN(C(c3ccccc3)c3ccc(Cl)cc3)CC2)c1 (configuration not stated),66
NC(=O)C1CCN(C(=O)c2ccc(=O)n(Cc3ccc(F)cc3)n2)CC1,64
O=C(Nc1cccc(-c2csc(NC(=O)c3ccc(Br)cc3F)n2)c1)c1ccc(Br)cc1F,65
CCCN1CCCc2cc(CCNC(=O)C(=O)NCC(C)C)ccc21,65
CCOC(=O)c1csc(NC(=O)c2ccno2)n1,67
O=C(CSc1ncnc2scc(-c3ccccc3)c12)Nc1ccc(Cl)cc1,71
O=C1c2cccc3c(Br)ccc(c23)C(=O)N1CCO,-1*
O=C(Nc1ccc(F)c(Cl)c1)C1CCN(c2ccc(-c3ccco3)nn2)CC1,74
COc1ccc(CC(=O)Nc2cc(-c3ccco3)nn2-c2nc(C)c(C)c(=O)[nH]2)cc1OC,33*
Cc1onc(-c2c(Cl)cccc2Cl)c1C(=O)N[C@@H]1C(=O)N2[C@@H]1SC(C)(C)[C@@H]2C(=O)O,65
CCCCOc1ccc(C(=O)NCCc2ccc3c(c2)CCCN3C)cc1,65

# Compound activity from PubChem.
